# In PubChem BioAssay (NCATS):
# Where “and” joins values, the source holds several entries; their conditions need not be identical. Equal entries are not always repeated. Records with an inconclusive call do not appear. Calls of active or inactive are those of the source. Calls come from the whole dose curve; as a rule, active = well fitted cell-killing curve with a large enough effect; inconclusive = small, poorly fitted or top-dose-only effect, or effect the other way; inactive = flat fitted curve, though single readings scatter. Non-standard residues stand in square brackets, D forms with d. Residues, ends and D or L forms follow the SMILES beside them. Peptide text beside a SMILES is read from it. *: point of attachment. Sta = CC(C)C[C@H](N)[C@@H](O)CC(=O)O; Isovaleryl = CC(C)CC(=O)*
# Test system: SKOV3
# Experiment: Primary qHTS to identify gynecologic anti-cancer compounds using libraries of approved drugs and bioactive compounds (AID 1345084); note: nearly all actives have a fitted effect of over 55% in size
# Settings: Gynecologic cancer cell panel viability, ATPlite luminescence, 48 h; series mostly up to 57.5 µM; activity change, negative = cytotoxicity: at the top concentration
# Summary of the method: (§1)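 Measured: luminescence after ATPlite addition (15 min, RT). Exposure: 48 h, 37 C, 5% CO2.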
# % is set by controls: 0 for no effect and ±100 for the full control effect; potency is the fitted concentration of half-maximal effect.
Compound,"activity change, negative = cytotoxicity",Potency
COc1ccc(C2(C#N)CCC(C(=O)O)CC2)cc1OC1CCCC1 (stereo not given),13.3% (inactive),–
CCN(CC)C(=S)SSC(=S)N(CC)CC,–,631 nM (active) and 1.41 µM (active)
CCN(CCO)CCCC(C)Nc1ccnc2cc(Cl)ccc12 (stereo not given),-2.72% [at 6.55 µM] (inactive) and 0.445% [at 6.55 µM] (inactive),–
Clc1ccc(C(Cn2ccnc2)OCc2ccc(Sc3ccccc3)cc2)c(Cl)c1 (stereo not given),6.29% (inactive),–
Oc1ccc(OCc2ccccc2)cc1,4.35% (inactive),–
Cc1cccc(C)c1OCC(=O)N[C@@H](Cc1ccccc1)[C@@H](O)C[C@H](Cc1ccccc1)NC(=O)[C@H](C(C)C)N1CCCNC1=O,9.65% (inactive),–
COC(=O)[C@H](Cc1ccccc1)NC(=O)[C@@H](N)CC(=O)O (H-Asp-Phe-OMe),14.5% (inactive),–
NS(=O)(=O)c1cc(C(=O)O)c(NCc2ccco2)cc1Cl,-1.42% (inactive),–
CC(C)c1nc(CN(C)C(=O)N[C@H](C(=O)N[C@@H](Cc2ccccc2)C[C@H](O)[C@H](Cc2ccccc2)NC(=O)OCc2cncs2)C(C)C)cs1,–,inactive
Cc1nc2n(c(=O)c1CCN1CCC(c3noc4cc(F)ccc34)CC1)CCCC2,-1.06% (inactive),–
Cc1cc2cc3c(C)cc(=O)oc3c(C)c2o1,0% (inactive),–
CCC(C)(Oc1ccc(C2(c3ccc(OC(C)(CC)C(=O)O)cc3)CCCCC2)cc1)C(=O)O (stereo not given),16% (inactive),–
Nc1ncn([C@H]2C[C@H](O)[C@@H](CO)O2)c(=O)n1,0.575% (inactive),–
CC1=C(C(=O)O)N2C(=O)[C@@H](NC(=O)[C@H](N)C3=CCC=CC3)[C@H]2SC1,-15.9% (inactive),–
N=C(N=C(N)N)N1CCOCC1,-3.73% (inactive),–
NNc1nncc2ccccc12,-20.1% [at 25.3 µM] (inactive),–
CN1C(C(=O)Nc2ccccn2)=C(O)c2sccc2S1(=O)=O,1.71% (inactive),–
O=C(NOCC1CC1)c1ccc(F)c(F)c1Nc1ccc(I)cc1Cl,-28.2% (inactive),–
COC(=O)C1=C(C)NC(C)=C(C(=O)OC(C)C)C1c1cccc2nonc12 (stereo not given),-3.79% (inactive),–
CC(S)C(=O)NCC(=O)O (stereo not given),7.2% (inactive),–

# Test system: Tov-21-G
# Experiment: as above
# Settings: Gynecologic cancer cell panel viability, ATPlite luminescence, 48 h; series mostly up to 57.5 µM; activity change, negative = cytotoxicity: at the top concentration
# Summary of the method: as §1
Compound,"activity change, negative = cytotoxicity",Potency
CCC[C@@H]1C[C@@H](C(=O)N[C@@H]([C@H]2O[C@H](SC)[C@H](O)[C@@H](O)[C@H]2O)[C@@H](C)O)N(C)C1,-1.87% (inactive),–
COc1ccc(C2(C#N)CCC(C(=O)O)CC2)cc1OC1CCCC1 (stereo not given),-6.97% (inactive),–
CC(=O)Nc1ccc(O)cc1,-1.09% (inactive),–
Nc1ccc(S(N)(=O)=O)cc1,-0.888% (inactive),–
O=C(c1ccccc1)c1ccc2n1CCC2C(=O)O (stereo not given),2.71% (inactive),–
CCN(CCO)CCCC(C)Nc1ccnc2cc(Cl)ccc12 (stereo not given),2.96% [at 6.55 µM] (inactive) and -2.5% [at 6.55 µM] (inactive),–
Clc1ccc(C(Cn2ccnc2)OCc2ccc(Sc3ccccc3)cc2)c(Cl)c1 (stereo not given),1.32% (inactive),–
COCCCN1CCC(NC(=O)c2cc(Cl)c(N)c3c2OCC3)CC1,-0.63% (inactive),–
O=C(O)CCNC(=O)c1ccc(N=Nc2ccc(O)c(C(=O)O)c2)cc1,-1.62% (inactive),–
CCCc1cc(=O)[nH]c(=S)[nH]1,1.8% (inactive),–
Oc1ccc(OCc2ccccc2)cc1,-0.293% (inactive),–
Cc1cccc(C)c1OCC(=O)N[C@@H](Cc1ccccc1)[C@@H](O)C[C@H](Cc1ccccc1)NC(=O)[C@H](C(C)C)N1CCCNC1=O,7.61% (inactive),–
COC(=O)[C@H](Cc1ccccc1)NC(=O)[C@@H](N)CC(=O)O (H-Asp-Phe-OMe),0.437% (inactive),–
COc1cc2nc(N3CCN(C(=O)C4CCCO4)CC3)nc(N)c2cc1OC (stereo not given),-21.7% (inactive),–
NS(=O)(=O)c1cc(C(=O)O)c(NCc2ccco2)cc1Cl,-17.4% (inactive),–
Cc1cc(=O)oc2cc(O)ccc12,-0.881% (inactive),–
CC(C)c1nc(CN(C)C(=O)N[C@H](C(=O)N[C@@H](Cc2ccccc2)C[C@H](O)[C@H](Cc2ccccc2)NC(=O)OCc2cncs2)C(C)C)cs1,–,inactive
CC1(C)CCC(C)(C)c2cc(NC(=O)c3ccc(C(=O)O)cc3)ccc21,9.79% (inactive),–

Compound,"activity change, negative = cytotoxicity",Potency
Cc1nc2n(c(=O)c1CCN1CCC(c3noc4cc(F)ccc34)CC1)CCCC2,1.52% (inactive),–
Cc1cc2cc3c(C)cc(=O)oc3c(C)c2o1,-4.79% (inactive),–
CCC(C)(Oc1ccc(C2(c3ccc(OC(C)(CC)C(=O)O)cc3)CCCCC2)cc1)C(=O)O (stereo not given),–,inactive
Nc1ncn([C@H]2C[C@H](O)[C@@H](CO)O2)c(=O)n1,-8.33% (inactive),–
CS(=O)(=O)OCCCCOS(C)(=O)=O,4.12% (inactive),–
CC(C)CC(=O)N[C@H](C(=O)N[C@H](C(=O)N[C@@H](CC(C)C)[C@@H](O)CC(=O)N[C@@H](C)C(=O)N[C@@H](CC(C)C)[C@@H](O)CC(=O)O)C(C)C)C(C)C (Isovaleryl-VV[Sta]A[Sta]-OH),0.63% (inactive),–
CC1=C(C(=O)O)N2C(=O)[C@@H](NC(=O)[C@H](N)C3=CCC=CC3)[C@H]2SC1,9.7% (inactive),–
N=C(N=C(N)N)N1CCOCC1,3.43% (inactive),–
O=C(NCC1CCCCN1)c1cc(OCC(F)(F)F)ccc1OCC(F)(F)F (stereo not given),-9.54% (inactive),–
CCC1=C(C)CN(C(=O)NCCc2ccc(S(=O)(=O)NC(=O)NC3CCC(C)CC3)cc2)C1=O (stereo not given),–,inactive
NNc1nncc2ccccc12,-1.88% [at 25.3 µM] (inactive),–
CN1C(C(=O)Nc2ccccn2)=C(O)c2sccc2S1(=O)=O,-2.87% (inactive),–
CN(C)C(=O)COC(=O)Cc1ccc(OC(=O)c2ccc(N=C(N)N)cc2)cc1,3.06% (inactive),–
COC(=O)C1=C(C)NC(C)=C(C(=O)OC(C)C)C1c1cccc2nonc12 (stereo not given),-1.39% (inactive),–
Cn1c(NCCN(CCO)CCCc2ccc([N+](=O)[O-])cc2)cc(=O)n(C)c1=O,9.33% (inactive),–
N=C(N)c1ccc2cc(OC(=O)c3ccc(N=C(N)N)cc3)ccc2c1,5.19% (inactive),–
CC(S)C(=O)NCC(=O)O (stereo not given),4.69% (inactive),–
